23 compounds from PubChem BioAssay (NCATS) can be followed below.

Results filed as inconclusive are left out. Where a call stands in place of a potency, no number is given. Calls of active or inactive are those of the source. Calls follow the shape of the full dose curve.
Potency is read from the fitted curve at half-maximal effect.

For this experiment, the target named is Nucleoprotein (Lymphocytic choriomeningitis virus (strain Armstrong)) (UniProt P09992). The experiment in a line: qHTS for Inhibitors of the Functional Ribonucleoprotein Complex (vRNP) of Lymphocytic Choriomeningitis Arenaviruses (LCMV): LCMV Primary Screen - GLuc reporter signal (AID 1347086). Also: nearly all actives have a fitted effect of over 70% in size. The note with it: LCMV minigenome vRNP cell assay, Gaussia luciferase reporter; series mostly up to 57.5 µM.
Nucleoprotein (Lymphocytic choriomeningitis virus (strain Armstrong)), sequence (P09992 whole entry, looked up): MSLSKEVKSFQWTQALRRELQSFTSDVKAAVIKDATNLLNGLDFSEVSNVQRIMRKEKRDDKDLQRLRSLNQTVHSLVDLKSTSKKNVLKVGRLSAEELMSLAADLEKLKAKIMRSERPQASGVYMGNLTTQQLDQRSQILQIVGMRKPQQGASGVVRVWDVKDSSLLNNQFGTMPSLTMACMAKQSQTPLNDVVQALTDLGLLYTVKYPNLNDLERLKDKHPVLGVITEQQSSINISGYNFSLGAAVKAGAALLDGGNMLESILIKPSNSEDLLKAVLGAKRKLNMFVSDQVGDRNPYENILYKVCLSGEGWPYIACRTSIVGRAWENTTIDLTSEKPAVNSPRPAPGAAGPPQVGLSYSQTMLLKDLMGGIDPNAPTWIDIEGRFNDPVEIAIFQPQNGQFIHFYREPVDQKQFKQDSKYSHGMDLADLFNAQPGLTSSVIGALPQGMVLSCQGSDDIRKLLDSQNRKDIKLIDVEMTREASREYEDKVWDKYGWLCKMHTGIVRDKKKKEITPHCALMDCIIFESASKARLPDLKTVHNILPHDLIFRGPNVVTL
Regarding `CN(C)c1cc(NC(=O)CNC(C)(C)C)c(O)c2c1C[C@@H]1C[C@H]3[C@H](N(C)C)C(=O)C(C(N)=O)=C(O)[C@@]3(O)C(=O)C1=C2O`, the Potency result was “inactive”. With `C=C(CC)C(=O)c1ccc(OCC(=O)O)c(Cl)c1Cl`, the Potency entry is “inactive”. The same measure for `N=c1nc(N2CCCCC2)cc(N)n1O`: “inactive”; for `Fc1ccc([C@@H]2CCNC[C@H]2COc2ccc3c(c2)OCO3)cc1`: “inactive”; for `COc1ccc(OC)c(C(O)CNC(=O)CN)c1` (stereo not drawn): “inactive”.

As to `CC(C)NCC(O)COc1ccc(CCOCC2CC2)cc1` (stereo not drawn), the Potency result is “inactive”. To `Cc1ccsc1C(=CCCN1CCC[C@@H](C(=O)O)C1)c1sccc1C` belongs “inactive”; to `Cc1nc2n(c(=O)c1CCN1CCC(c3noc4cc(F)ccc34)CC1)CCC[C@H]2O`, “inactive”.

For the compound `COc1cc(C(C)=O)ccc1OCCCN1CCC(c2noc3cc(F)ccc23)CC1`, the Potency result was “inactive”.

With `O=C(O)COCCN1CCN(C(c2ccccc2)c2ccc(Cl)cc2)CC1` (stereo not drawn), the Potency result was “inactive”. To `CN1CCC(=C2c3ccccc3C=Cc3ccccc32)CC1` belongs “inactive”; to `CN1C(=O)CC(C)(c2ccccc2)C1=O` (stereo not drawn), “inactive”; to `N[C@@H](C(=O)N[C@@H]1C(=O)N2C(C(=O)O)=C(Cl)CS[C@H]12)c1ccccc1`, “inactive”. As for `CS(=O)(=O)CCNCc1ccc(-c2ccc3ncnc(Nc4ccc(OCc5cccc(F)c5)c(Cl)c4)c3c2)o1`, the Potency was 769 nM (active). For `CCCNC(=O)NS(=O)(=O)c1ccc(Cl)cc1`, the Potency entry was “inactive”. As for `CNCCC(Oc1ccc(C(F)(F)F)cc1)c1ccccc1` (stereo not drawn), the Potency entry is “inactive”.

Turning to `COc1ccccc1Oc1c(NS(=O)(=O)c2ccc(C(C)(C)C)cc2)nc(-c2ncccn2)nc1OCCO`, the Potency entry is “inactive”. Take `C[C@@H](NCCCc1cccc(C(F)(F)F)c1)c1cccc2ccccc12`: the Potency entry was “inactive”. The same measure for `O=C1NC(c2ccccc2)(c2ccccc2)C(=O)N1COP(=O)(O)O`: “inactive”; for `CCCc1nc2c(C)cc(-c3nc4ccccc4n3C)cc2n1Cc1ccc(-c2ccccc2C(=O)O)cc1`: “inactive”.

In the case of `CC1=NS(=O)(=O)c2cc(Cl)ccc2N1`, the Potency entry is “inactive”. To `O=C1[C@H](CC[C@H](O)c2ccc(F)cc2)[C@@H](c2ccc(O)cc2)N1c1ccc(F)cc1` belongs “inactive”; to `CCN(CC)CCNC(=O)c1cc(Cl)c(N)cc1OC`, “inactive”.
